Source: PubChem (National Center for Advancing Translational Sciences (NCATS))
Sampled rows, rich in hits. Any-hit rate of the full collection: about 9.5%.
ALDH1A1 inh = qHTS Assay for Inhibitors of Aldehyde Dehydrogenase 1 (ALDH1A1); Aldehyde dehydrogenase 1A1 (Homo sapiens), P00352; Purified ALDH1A1, NADH fluorescence, propionaldehyde substrate; Potency, µM (titrated, usually from 75.3 µM), for inactives: at the top dose activity, negative = inhibition, hits mostly inhibitors; actives 7.3% (n = 220,000); AID 1030, 2008; active means well fitted inhibition curve with a large enough effect, not every such curve was filed as active; inconclusive means small, poorly fitted or top-dose-only effect, or another doubt; inactive means no such curve, though single readings can be large or run the other way;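 further: plate controls were no enzyme wells and a reference inhibitor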
HPGD block = qHTS Assay for Inhibitors of HPGD (15-Hydroxyprostaglandin Dehydrogenase) | purified HPGD, NADH fluorescence kinetic, PGE2 substrate | Potency, µM, inactives show at the highest dose activity change, negative = inhibition, actives largely listed as inhibitors | actives 4.3% (n = 150,000) | AID 894, 2007; active means well fitted inhibition curve with a large enough effect, not every such curve was filed as active; inconclusive means small, poorly fitted or top-dose-only effect, or another doubt; inactive means no such curve, though single readings can be large or run the other way
Target sequence (P15428 whole entry, looked up): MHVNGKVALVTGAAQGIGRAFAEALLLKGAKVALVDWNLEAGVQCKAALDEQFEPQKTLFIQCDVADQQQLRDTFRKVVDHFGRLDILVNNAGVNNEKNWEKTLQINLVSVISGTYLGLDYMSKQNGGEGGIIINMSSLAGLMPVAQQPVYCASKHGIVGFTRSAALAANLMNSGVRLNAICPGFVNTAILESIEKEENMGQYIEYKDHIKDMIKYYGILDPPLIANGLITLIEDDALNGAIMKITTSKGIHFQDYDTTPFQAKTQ
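NADH formation kinetics: reaction with 30 uM PGE2 and 1 mM NAD+ (final), 20 nM enzyme, Tris-HCl pH 8 with Tween 20, after 15 min compound preincubation at room temperature. Fluorescence change, last versus first of five reads.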
Tau fibril FP = qHTS for Inhibitors of Tau Fibril Formation, Fluorescence Polarization; Potency, µM (titrated, usually from 57.7 µM), for inactives: at the highest dose activity, negative = inhibition, actives largely listed as inhibitors; actives 0.39% (n = 280,000); Microtubule-associated protein tau (Homo sapiens), P10636; K18 P301L tau heparin fibrillization, Alexa594 FP, 6 h; further: nearly all actives have a fitted effect of over 55% in size
Target sequence (P10636 561-689 P618L limits assumed): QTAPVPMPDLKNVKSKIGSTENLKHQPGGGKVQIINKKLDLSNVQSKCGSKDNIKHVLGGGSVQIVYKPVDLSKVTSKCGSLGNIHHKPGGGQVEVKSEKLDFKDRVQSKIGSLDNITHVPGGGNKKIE
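Heparin (20 uM) drove fibril formation of recombinant tau K18 P301L, 15 uM unlabeled with 0.24 uM Alexa 594 label, for 6 hr at 37 C in 100 mM sodium acetate pH 7. Fluorescence polarization (555/632 nm) read 1 hr after 30 uM ThT.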
NPSR antagonist = qHTS Assay for Antagonists of the Neuropeptide S Receptor: cAMP Signal Transduction. Q6W5P4. CHO-NPSR cells, cAMP TR-FRET, antagonist mode. Potency, µM (series often up to 38.3 µM), for the others: top-dose activity change, negative = inhibition, hits mostly inhibitors. actives 1% (n = 220,000); further: nearly all actives have a fitted effect of over 50% in size
Tau fibril ThT = qHTS for Inhibitors of Tau Fibril Formation, Thioflavin T Binding | actives 2.1% (n = 270,000) | Microtubule-associated protein tau (Homo sapiens), P10636 | Potency, µM (highest dose often 57.4 µM), for the others: at the top dose activity, negative = inhibition, actives largely listed as inhibitors | recombinant tau K18 P301L, heparin-induced fibrillization, ThT fluorescence; further: nearly all actives have a fitted effect of over 55% in size
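Using a mix of unlabeled (15 uM) and Alexa 594-labeled (0.24 uM) tau K18 P301L, heparin-triggered fibrillization over 6 hr at 37 C was scored by ThT fluorescence.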
Tau fluor cs = Counterscreen qHTS for Inhibitors of Tau Fibril Formation, Fluorescence Polarization | actives 0.93% (n = 280,000) | Potency, µM (doses to about 57.7 µM), for inactives: at the highest dose activity change, negative = decrease | tau K18 P301L Alexa594 fluorescence, heparin fibrillization | AID 1463, 2008; further: nearly all actives have a fitted effect of over 55% in size
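Human tau K18 P301L (15 uM unlabeled, 0.24 uM Alexa 594-labeled) in 100 mM sodium acetate pH 7 with 20 uM heparin, 6 hr at 37 C. ThT 30 uM added, 1 hr ambient; Alexa 594 FP and total fluorescence read at 555/632 nm.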
An asterisk follows results filed as active; [ ] = dose if it differs, or a comment. Unless noted, the call rests on the fitted dose curve; in most records, active means well fitted curve in the direction sought with a large enough effect; inconclusive means small, poorly fitted or top-dose-only effect, or another doubt; inactive means no such curve, though single readings can be large; an effect the other way counts as inactive or inconclusive. Unless noted, on the % scale 0 is the no-effect control and ±100 the full control effect; potency means the concentration at half of the fitted maximal effect.

Results for COc1cccc(C(=O)NCCSc2c(C)[nH]c3ccccc23)c1OC ?
Tau fibril FP: 15%; NPSR antagonist: -9%; Tau fluor cs: inconclusive

What do the screens show for `Cc1ccc(S(=O)(=O)NCCC(=O)OCn2nnc3ccccc3c2=O)cc1`?
ALDH1A1 inh: 28µM*; HPGD block: -10%; Tau fibril FP: 4%; NPSR antagonist: -1%[46.1 µM]; Tau fibril ThT: 11%; Tau fluor cs: 4%

What do the screens show for `S=c1[nH]nc(CSc2nc3ccccc3s2)n1Cc1ccccc1`?
ALDH1A1 inh: inconclusive; HPGD block: 13µM*; Tau fibril FP: 1%; NPSR antagonist: -14%[46.1 µM]; Tau fibril ThT: -16%; Tau fluor cs: -19%

Results for O=C1C(=O)c2ccccc2C(O)=C1c1ccccc1F ?
Tau fibril FP: -9%; NPSR antagonist: 13µM*; Tau fibril ThT: inconclusive; Tau fluor cs: -23%

Results for CCc1ccc(C(=O)/C=C/c2ccc([N+](=O)[O-])o2)cc1 ?
ALDH1A1 inh: 3.5µM*; HPGD block: -24%; Tau fibril FP: inconclusive; NPSR antagonist: inconclusive; Tau fibril ThT: 8.9µM*; Tau fluor cs: inconclusive

How did N#Cc1c(NC(=O)CSc2nnnn2C2CCCC2)sc2c1CCCC2 do in these assays?
ALDH1A1 inh: 3.5µM*; HPGD block: -21%; Tau fibril FP: -1%; NPSR antagonist: -17%[46.1 µM]; Tau fibril ThT: 11%; Tau fluor cs: 9%

What do the screens show for `O=C(c1cnn(C(=O)COc2ccccc2F)c1)c1cc(F)ccc1O`?
ALDH1A1 inh: 0.4µM*; Tau fibril FP: 3%; NPSR antagonist: 14%; Tau fibril ThT: inconclusive; Tau fluor cs: -10%

Results for CC(C)n1nnnc1SCC(=O)N1CCN(C(=O)c2ccco2)CC1 ?
ALDH1A1 inh: 25µM*; HPGD block: -2%; Tau fibril FP: -4%; NPSR antagonist: -5%[46.1 µM]; Tau fibril ThT: -7%; Tau fluor cs: -1%

How did O=C(C1=C(O)C(=O)N(CCc2ccccc2)C1c1ccncc1)c1cc2ccccc2o1 (stereo not given) do in these assays?
ALDH1A1 inh: 19µM*; Tau fibril FP: 10%; NPSR antagonist: -47%; Tau fibril ThT: 2%; Tau fluor cs: -1%

How did COc1ccccc1Nc1nc2c(s1)CCC2 do in these assays?
ALDH1A1 inh: 18µM*; HPGD block: inconclusive; Tau fibril FP: inconclusive; NPSR antagonist: -5%[46.1 µM]; Tau fibril ThT: inconclusive; Tau fluor cs: -24%

What do the screens show for `O=C(C[n+]1ccccc1)N1c2ccccc2Sc2ccccc21`?
ALDH1A1 inh: 3.2µM*; Tau fibril FP: 9%; NPSR antagonist: -2%; Tau fibril ThT: inconclusive; Tau fluor cs: -27%

What do the screens show for `CSC1=N/C(=C\c2ccc(C)o2)C(=O)S1`?
ALDH1A1 inh: 10µM*; HPGD block: inconclusive; Tau fibril FP: inconclusive; NPSR antagonist: -9%[46.1 µM]; Tau fibril ThT: inconclusive; Tau fluor cs: -16%

Results for Cc1ccccc1-c1cc(NCc2ccccc2)ncn1 ?
ALDH1A1 inh: -4%

How did Cc1ccc(C)c(CSc2nnc3[nH]c(=O)cc(-c4ccccc4)n23)c1 do in these assays?
Tau fibril FP: -1%; Tau fibril ThT: inconclusive; Tau fluor cs: -13%

How did O=C(O)c1cc(N/N=C/c2ccc(OCc3ccccc3)cc2)ccc1Cl do in these assays?
ALDH1A1 inh: 4%; Tau fibril FP: 4%; NPSR antagonist: -19%; Tau fibril ThT: 0%; Tau fluor cs: -1%

Results for CC(C)CCNC(=O)CN1C(=O)CCn2nc(-c3cn(C)c4ccccc34)cc21 ?
Tau fibril FP: 8%; Tau fibril ThT: -7%; Tau fluor cs: -22%

What do the screens show for `Cc1ccc(S(=O)(=O)Nc2ccc3c(c2)CCCN3C(=O)c2cccs2)cc1C`?
Tau fibril FP: 2%; Tau fibril ThT: 0%; Tau fluor cs: -22%

Results for COc1cccc(NC(=O)CSc2c(C)cnc3c2c(=O)n(C)c(=O)n3C)c1 ?
Tau fibril FP: inconclusive; Tau fibril ThT: 2%; Tau fluor cs: 3%

Results for c1ccc(COCc2ccccc2)cc1 ?
ALDH1A1 inh: -15%; HPGD block: -12%

What do the screens show for `CCN1C(=O)/C(=C2\C=Cc3cc(C)ccc3N2CC)OC1=S`?
ALDH1A1 inh: 3%; HPGD block: -10%; Tau fibril FP: 5%; NPSR antagonist: -5%; Tau fibril ThT: inconclusive; Tau fluor cs: -9%

What do the screens show for `CCOCCCNC(=O)c1ccccc1SC`?
ALDH1A1 inh: 8%; HPGD block: -14%; Tau fibril FP: 8%; NPSR antagonist: -1%[46.1 µM]; Tau fibril ThT: 5%; Tau fluor cs: 11%

What do the screens show for `Cc1cc(C)c2[nH]c(=O)c(CN(Cc3cccs3)C(=S)NCc3ccco3)cc2c1`?
ALDH1A1 inh: inconclusive; HPGD block: -16%; Tau fibril FP: -15%; NPSR antagonist: -39%; Tau fibril ThT: -5%; Tau fluor cs: -19%

Results for c1ccc(C2=NN(c3ccccc3)CC2)cc1 ?
Tau fibril FP: 7%; NPSR antagonist: -8%; Tau fibril ThT: inconclusive; Tau fluor cs: inconclusive

How did COc1ccc(/C=N\N=C2/SC(CC(=O)O)C(=O)N2c2ccc(O)cc2)cc1 (stereo not given) do in these assays?
ALDH1A1 inh: 3%; Tau fibril FP: -1%; NPSR antagonist: -15%[46.1 µM]; Tau fibril ThT: -7%; Tau fluor cs: -6%
